# Test results: PubChem BioAssay (Tox21)
# Unmarked numbers belong to inactive results. Results filed as inconclusive are left out. Entries that show only a call come without a potency. Calls of active or inactive are those of the source. Unless noted, calls come from the whole dose curve; as a rule, active = well fitted curve in the direction sought with a large enough effect in the repeat runs; inconclusive = weak or mixed curves; inactive = no such curve, though single readings can be large; an effect the other way counts as inactive or inconclusive.
# Key:
# [1] = molecular target: Thyrotropin-releasing hormone receptor (Homo sapiens) (UniProt P34981); test: qHTS assay to identify small molecule agonists of the thyrotropin-releasing hormone receptor (TRHR) signaling pathway (AID 1346891; calls by dose curve;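 note: HEK293 cells expressing TRHR with calcium dye readout; series mostly up to about 58 µM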)
# Chain of Thyrotropin-releasing hormone receptor (Homo sapiens) (P34981 whole entry, looked up): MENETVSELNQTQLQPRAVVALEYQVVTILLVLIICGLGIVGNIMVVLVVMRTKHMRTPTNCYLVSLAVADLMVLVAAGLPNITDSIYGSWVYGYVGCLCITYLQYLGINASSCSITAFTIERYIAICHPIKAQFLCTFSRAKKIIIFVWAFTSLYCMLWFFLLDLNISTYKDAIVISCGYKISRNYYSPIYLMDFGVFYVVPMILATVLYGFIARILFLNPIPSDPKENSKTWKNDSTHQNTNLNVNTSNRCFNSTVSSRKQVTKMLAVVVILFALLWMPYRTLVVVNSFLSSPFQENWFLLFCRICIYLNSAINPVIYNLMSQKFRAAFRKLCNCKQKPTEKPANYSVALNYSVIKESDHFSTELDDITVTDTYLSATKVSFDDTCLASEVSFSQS
# Method in brief: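 In 1536-format, 1500 TRHR-Hek293 cells per well grew 18 h, took up calcium dye for 2 h at 37 °C, received compound, and were read kinetically; 15-point titrations, triplicates.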
# [2] = Human pregnane X receptor (PXR) small molecule agonists, qHTS cell viability counter screen (AID 1346977); note: nearly all actives have a fitted effect of over 50% in size; note: potency is the fitted concentration of half-maximal effect
# Method in brief: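 Readout is CellTiter-Fluor fluorescence from PXR-Luc HepG2 cells. Plated cells rested 5hr, then were treated with compounds for 24hr at 37C and 5% CO2, with reagent present during the last hour.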
# [3] = Caspase-3/7 induction in HepG2 cells by small molecules, qHTS assay (AID 1346978); note: nearly all actives have a fitted effect of over 15% in size
# Method in brief: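 Wild-type HepG2 cells (2,000/well) were settled 5 h at 37 C, 5% CO2, then exposed to compounds in DMSO for 17 h. Caspase-3/7 activity was read by luminescence 30 min after adding Caspase-Glo 3/7 reagent at room temperature.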
# [4] = Caspase-3/7 induction in CHO-K1 cells by small molecules, qHTS assay (AID 1346980); note: nearly all actives have a fitted effect of over 15% in size
# Method in brief: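 Wild-type cells were seeded at 1,500 per well and settled 5 hr at 37 C, 5% CO2, then exposed to DMSO-dissolved compounds for 17 hr. Caspase-Glo 3/7 reagent was added, and luminescence was read after 30min at room temperature.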
# [5] = Caspase-3/7 induction in HepG2 cells by small molecules, qHTS cell viability counter screen (AID 1346981); note: series mostly up to about 92 µM; nearly all actives have a fitted effect of over 30% in size
# Method in brief: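 Fluorescence read-out of live-cell protease activity (CellTiter-Fluor) after 1 hr with reagent. This was measured in the same wells as the caspase-3/7 luminescence, on HepG2 cells exposed to DMSO-dissolved compounds for 16 hr at 37 C.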
# [6] = molecular target: Nuclear receptor subfamily 1 group I member 2 (Homo sapiens) (UniProt O75469); test: Human pregnane X receptor (PXR) small molecule agonists, qHTS assay (AID 1346982); note: nearly all actives have a fitted effect of over 35% in size; note: potency is the fitted concentration of half-maximal effect
# Chain of Nuclear receptor subfamily 1 group I member 2 (Homo sapiens) (O75469 whole entry, looked up): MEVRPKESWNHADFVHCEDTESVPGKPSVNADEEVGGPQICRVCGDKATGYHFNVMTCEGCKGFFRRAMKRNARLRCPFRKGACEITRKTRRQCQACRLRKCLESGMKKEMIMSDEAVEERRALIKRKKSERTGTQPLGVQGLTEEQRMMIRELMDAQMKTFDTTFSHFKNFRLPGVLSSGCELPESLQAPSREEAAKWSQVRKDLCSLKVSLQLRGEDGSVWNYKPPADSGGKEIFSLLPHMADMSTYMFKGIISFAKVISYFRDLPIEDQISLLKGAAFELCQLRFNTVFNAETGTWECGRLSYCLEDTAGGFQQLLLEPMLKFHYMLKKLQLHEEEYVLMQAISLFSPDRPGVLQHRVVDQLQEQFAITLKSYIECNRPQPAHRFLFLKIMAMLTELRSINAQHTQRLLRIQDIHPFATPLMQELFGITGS
# Method in brief: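 HepG2 PXR-Luc reporter line, 5% charcoal-stripped FBS; 5 hr pre-incubation, compound (DMSO) 24 hr at 37 C/5% CO2; ONE-Glo 30 min RT; luminescence read-out.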
# [7] = molecular target: Nuclear receptor subfamily 1 group I member 2 (Rattus norvegicus) (UniProt Q9R1A7); test: Rat pregnane X receptor (rPXR) activation by small molecules, qHTS assay (AID 1346983); settings: rPXR luciferase reporter cells, One-Glo luminescence, 24 h; max activation: active compounds read high; note: nearly all actives have a fitted effect of over 20% in size; note: potency is the fitted concentration of half-maximal effect
# Chain of Nuclear receptor subfamily 1 group I member 2 (Rattus norvegicus) (Q9R1A7 whole entry, looked up): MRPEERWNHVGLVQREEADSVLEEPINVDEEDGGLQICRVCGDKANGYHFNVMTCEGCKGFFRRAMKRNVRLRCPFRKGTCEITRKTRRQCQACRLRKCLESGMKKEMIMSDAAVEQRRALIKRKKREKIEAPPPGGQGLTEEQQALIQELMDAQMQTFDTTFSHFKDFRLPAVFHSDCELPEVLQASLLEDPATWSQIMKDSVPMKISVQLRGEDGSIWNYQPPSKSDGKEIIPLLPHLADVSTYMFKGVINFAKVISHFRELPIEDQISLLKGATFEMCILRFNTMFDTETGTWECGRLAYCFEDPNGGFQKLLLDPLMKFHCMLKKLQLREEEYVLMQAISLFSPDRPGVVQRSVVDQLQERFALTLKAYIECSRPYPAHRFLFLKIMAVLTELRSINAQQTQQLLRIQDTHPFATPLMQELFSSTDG
# Method in brief: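 Cell-based rPXR luciferase reporter assay, 2,000 cells per well, rested 5hr at 37 C before compound addition in DMSO, then 24 hr at 37 C. One-Glo reagent was added and luminescence read after 30 min at room temperature.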
# [8] = molecular target: Nuclear receptor subfamily 1 group I member 2 (Homo sapiens) (UniProt O75469); test: CYP3A4 induction through human pregnane X receptor (PXR) by small molecules, qHTS assay (AID 1346984); note: nearly all actives have a fitted effect of over 40% in size; note: potency is the fitted concentration of half-maximal effect
# Method in brief: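 HepG2-derived DPX-2 line carrying PXR plus a CYP3A4-promoter luciferase reporter; cells plated 5 hr, compound-exposed 24 hr at 37C. CYP3A4 activity probed with 3uM (final) Luciferin-IPA for 3hr, then luciferase read after One-Glo.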
# [9] = molecular target: Nuclear receptor subfamily 1 group I member 2 (Homo sapiens) (UniProt O75469); test: Human pregnane X receptor (PXR) activation by small molecules, qHTS assay (AID 1346985); note: nearly all actives have a fitted effect of over 40% in size
# Method in brief: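 DPX-2 cells (HepG2 co-transfected with a PXR response element and a CYP3A4-promoter luciferase construct) were seeded at 2,000 per well, rested 5 hr at 37C, then exposed to DMSO-dissolved compounds for 24 hr. Activation was read as luciferase luminescence.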
# [10] = Caspase-3/7 induction in CHO-K1 cells by small molecules, qHTS cell viability counter screen (AID 1346979); note: nearly all actives have a fitted effect of over 35% in size; note: potency is the fitted concentration of half-maximal effect
# Method in brief: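 To flag cytotoxic compounds, treated CHO-K1 wild-type cells were given CellTiter-Fluor at 16hr and read fluorescently after 1hr at 37C; the caspase-3/7 luminescence was measured in these same wells.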
smiles,measurement,setting,value
CCN(CCCCOC(=O)c1ccc(OC)c(OC)c1)C(C)Cc1ccc(OC)cc1 (stereo not given),outcome,[1],inactive
same,Potency,[2],inactive
same,Potency,[3],inactive
same,Potency,[4],inactive
same,Potency,[5],inactive
same,Potency,[6],inactive
same,max activation,[7],3.44%
same,Potency,[8],inactive
same,Potency,[9],inactive
O=C(O)c1ccc2c(c1)nc(C(=O)NC1CCN(C3CC3)CC1)n2Cc1cc(-c2ccc(Cl)s2)on1,activation,[1],2.01% [at 11.8 µM]
same,"activity change, negative = cytotoxicity",[2],17.8% [at 19 µM]
same,caspase activation,[3],-0.956% [at 19 µM]
same,caspase-3/7 activation,[4],9.35% [at 19 µM]
same,"activity change, negative = cytotoxicity",[5],3.23% [at 19 µM]
same,activation,[6],-32.3% [at 19 µM]
C(/C=C/C=C/Nc1ccccc1)=Nc1ccccc1,outcome,[1],inactive
same,Potency,[2],inactive
same,Potency,[10],inactive
same,Potency,[4],inactive
same,Potency,[5],inactive
CCc1ccc2c(c1)C(=O)c1ccccc1C2=O,outcome,[1],inactive
same,Potency,[2],inactive
same,Potency,[3],inactive
same,Potency,[4],inactive
same,Potency,[5],inactive
same,Potency,[6],21.7 µM (active)
Cc1ccccc1CCO,outcome,[1],inactive
same,Potency,[2],inactive
same,Potency,[3],inactive
same,Potency,[4],inactive
same,Potency,[5],inactive
same,Potency,[6],inactive
O=C1CCCN1CCO,outcome,[1],inactive
same,Potency,[2],inactive
same,Potency,[10],inactive
same,Potency,[4],inactive
same,Potency,[5],inactive
same,Potency,[6],inactive
CCc1c(C)[nH]c2c1C(=O)C(CN1CCOCC1)CC2 (stereo not given),outcome,[1],inactive
same,Potency,[2],inactive
same,Potency,[3],inactive
same,Potency,[4],inactive
same,Potency,[5],inactive
same,max activation,[7],-1.99%
CC(=O)OCC(=O)[C@@]1(O)CC[C@H]2[C@@H]3CCC4=CC(=O)C=C[C@]4(C)[C@@]3(F)[C@@H](O)C[C@@]21C,outcome,[1],inactive
same,Potency,[2],inactive
same,Potency,[3],inactive
same,Potency,[5],inactive
same,Potency,[6],inactive
same,Potency,[7],8.91 µM (active)
same,Potency,[8],0.631 µM (active)
same,Potency,[9],inactive
Clc1ccccc1-c1nc(-c2ccncc2)no1,outcome,[1],inactive
same,Potency,[2],inactive
same,Potency,[10],inactive
same,Potency,[4],inactive
same,Potency,[5],inactive
same,Potency,[6],5.31 µM (active)
Nc1ccccc1Nc1ccccc1,outcome,[1],inactive
same,Potency,[2],30.7 µM (active)
same,Potency,[3],inactive
same,Potency,[4],inactive
same,Potency,[6],19.4 µM (active)
C/C(=C(\CCO)SS/C(CCO)=C(\C)N(C=O)Cc1cnc(C)nc1N)N(C=O)Cc1cnc(C)nc1N,outcome,[1],inactive
same,Potency,[2],inactive
same,Potency,[3],inactive
same,Potency,[5],inactive
same,Potency,[6],inactive
same,max activation,[7],-1.12%
same,Potency,[8],inactive
same,Potency,[9],inactive
OCCc1ccncc1,outcome,[1],inactive
same,Potency,[2],inactive
same,Potency,[10],inactive
same,Potency,[4],inactive
same,Potency,[5],inactive
same,Potency,[6],inactive
COc1ccc(C(=O)Nc2ccccc2)cc1[N+](=O)[O-],outcome,[1],inactive
same,Potency,[2],inactive
same,Potency,[3],inactive
same,Potency,[5],inactive
same,Potency,[6],30.9 µM (active)
C=CC(C)(O)CC/C=C(/C)CCC=C(C)C (stereo not given),outcome,[1],inactive
same,Potency,[2],inactive
same,Potency,[3],inactive
same,Potency,[4],inactive
same,Potency,[5],inactive
same,Potency,[6],54.5 µM (active)
c1ccc(CN(Cc2ccccc2)Cc2ccccc2)cc1,outcome,[1],inactive
same,Potency,[2],inactive
same,Potency,[3],inactive
same,Potency,[4],inactive
same,Potency,[5],inactive
same,Potency,[6],30.6 µM (active)
Cc1ccc(Cl)c(OCC(O)CNC(C)(C)C)c1 (stereo not given),outcome,[1],inactive
same,Potency,[2],inactive
same,Potency,[10],inactive
same,Potency,[4],inactive
same,Potency,[5],inactive
O=C(Cl)c1ccc(F)c(Cl)c1,outcome,[1],inactive
same,Potency,[2],inactive
same,Potency,[3],inactive
same,Potency,[4],inactive
same,Potency,[6],inactive
COC(=O)C(C)(C)C,outcome,[1],inactive
same,Potency,[2],inactive
same,Potency,[3],inactive
same,Potency,[4],inactive
same,Potency,[5],inactive
same,Potency,[6],inactive
O=[N+]([O-])c1ccccc1CCO,outcome,[1],inactive
same,Potency,[2],inactive
same,Potency,[3],inactive
same,Potency,[4],inactive
same,Potency,[5],inactive
same,Potency,[6],inactive
O=C(c1ccc(Cl)cc1)c1ccc(Cl)cc1,outcome,[1],inactive
same,Potency,[2],inactive
same,Potency,[10],inactive
same,Potency,[4],inactive
same,Potency,[5],inactive
CCCOC(C)=O,outcome,[1],inactive
same,Potency,[2],inactive
same,Potency,[3],inactive
same,Potency,[4],inactive
same,Potency,[5],inactive
same,Potency,[6],inactive
C1CCN(CN2CCCCC2)CC1,outcome,[1],inactive
same,Potency,[2],inactive
same,Potency,[3],inactive
same,Potency,[4],inactive
same,Potency,[5],inactive
same,Potency,[6],inactive
Nc1nc(Cl)nc2c1ncn2[C@H]1C[C@H](O)[C@@H](CO)O1,outcome,[1],inactive
same,Potency,[2],inactive
same,Potency,[3],inactive
same,Potency,[4],inactive
same,Potency,[5],inactive
same,Potency,[6],1.71 µM (active)
O=C(O)CCc1nc2ccccc2[nH]1,outcome,[1],inactive
same,Potency,[2],inactive
same,Potency,[3],inactive
same,Potency,[4],inactive
same,Potency,[5],inactive
same,Potency,[6],inactive
CC(C)(C(=O)O)c1ccc(C(O)CCCN2CCC(C(O)(c3ccccc3)c3ccccc3)CC2)cc1 (stereo not given),outcome,[1],inactive
same,Potency,[2],inactive
same,Potency,[10],inactive
same,Potency,[4],inactive
same,Potency,[5],inactive
same,Potency,[6],inactive
CCCCCCCCC(=O)OCC(C)OC(=O)CCCCCCCC (stereo not given),outcome,[1],inactive
same,Potency,[2],inactive
same,Potency,[3],inactive
same,Potency,[5],inactive
same,Potency,[6],inactive
Cc1cc(C)n(CO)n1,outcome,[1],inactive
same,Potency,[2],inactive
same,Potency,[10],inactive
same,Potency,[4],inactive
same,Potency,[5],inactive
same,Potency,[6],inactive
CC(=O)Nc1ccccc1O,outcome,[1],inactive
same,Potency,[2],inactive
same,Potency,[10],inactive
same,Potency,[4],inactive
same,Potency,[5],inactive
C[C@]12CCC(=O)C=C1[C@@H]1C[C@@H]1[C@H]1[C@@H]3[C@@H]4C[C@@H]4[C@@]4(CCC(=O)O4)[C@@]3(C)CC[C@@H]12,outcome,[1],inactive
same,Potency,[2],inactive
same,Potency,[3],inactive
same,Potency,[4],inactive
same,Potency,[5],inactive
same,Potency,[6],inactive
same,Potency,[8],11.2 µM (active)
CC1(COc2ccc(CC3SC(=O)NC3=O)cc2)CCCCC1 (stereo not given),outcome,[1],inactive
same,Potency,[2],inactive
same,Potency,[3],inactive
same,Potency,[4],inactive
same,Potency,[5],inactive
same,max activation,[7],5.72%
O=C(O)c1cccc(C(=O)O)c1C(=O)O,outcome,[1],inactive
same,Potency,[2],inactive
same,Potency,[10],inactive
same,Potency,[4],inactive
same,Potency,[5],inactive
same,Potency,[6],inactive
O=Cc1ccc(Cl)c([N+](=O)[O-])c1,outcome,[1],inactive
same,Potency,[2],inactive
same,Potency,[10],68.6 µM (active)
same,Potency,[4],inactive
same,Potency,[5],inactive
same,Potency,[6],inactive
CCCCCCOC(=O)c1ccccc1,outcome,[1],inactive
same,Potency,[2],inactive
same,Potency,[10],inactive
same,Potency,[4],inactive
same,Potency,[5],inactive
same,Potency,[6],inactive
Cc1c(Nc2ncccc2C(=O)O)cccc1C(F)(F)F,outcome,[1],inactive
same,Potency,[2],inactive
same,Potency,[3],inactive
same,Potency,[4],inactive
same,Potency,[5],inactive
same,max activation,[7],-1.47%
same,Potency,[8],inactive
same,Potency,[9],inactive
CC(C)C/C=C(\C=O)c1ccccc1,outcome,[1],inactive
same,Potency,[2],inactive
same,Potency,[3],inactive
same,Potency,[4],inactive
same,Potency,[6],30.6 µM (active)
CC(C)(C)c1ccc(CCC=O)cc1,outcome,[1],inactive
same,Potency,[2],inactive
same,Potency,[3],inactive
same,Potency,[4],inactive
same,Potency,[5],inactive
same,Potency,[6],inactive
C/C=C1\[C@H]2C=C(C)C[C@]1(N)c1ccc(=O)[nH]c1C2,outcome,[1],inactive
same,Potency,[2],inactive
same,Potency,[10],inactive
same,Potency,[5],inactive
same,Potency,[6],inactive
same,max activation,[7],-1.47%
same,Potency,[8],inactive
same,Potency,[9],inactive
